This is a sample that favours compounds with a hit; in the whole collection about 3.1% have one here.
PAFAH1B3 FP inh: inhibitors of human PAFAH1B3; inhibition, % at 3.39 µM; AID 492972; actives 0.28% (n = 340,000); recombinant PAFAH1B3, FP-rhodamine probe, fluorescence polarization; Q15102;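 active means inhibition above the screen-wide average of all tested compounds plus 3 SD, cut at about 25% in these data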
E coli Lon inh: inhibits E. coli Lon protease. P0A9M0. purified E. coli Lon protease, fluorescence polarization. inhibition, % at 7.94 µM. actives 0.42% (n = 360,000). AID 602123; in the data active means inhibition above about 13%, passing the limit was not always enough
pPAFAH FP inh: pPAFAH (human) enzyme inhibition. AID 463082. inhibition, % at 3.39 µM. actives 1.5% (n = 330,000). recombinant pPAFAH, FP-rhodamine probe fluorescence polarization. Q13093;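 active means inhibition above the mean inhibition across the screen plus 3 SD, cut at about 25% in these data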;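 further: inhibitors block binding of the rhodamine activity-based probe so polarization drops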
Target sequence (Q13093 whole entry, looked up): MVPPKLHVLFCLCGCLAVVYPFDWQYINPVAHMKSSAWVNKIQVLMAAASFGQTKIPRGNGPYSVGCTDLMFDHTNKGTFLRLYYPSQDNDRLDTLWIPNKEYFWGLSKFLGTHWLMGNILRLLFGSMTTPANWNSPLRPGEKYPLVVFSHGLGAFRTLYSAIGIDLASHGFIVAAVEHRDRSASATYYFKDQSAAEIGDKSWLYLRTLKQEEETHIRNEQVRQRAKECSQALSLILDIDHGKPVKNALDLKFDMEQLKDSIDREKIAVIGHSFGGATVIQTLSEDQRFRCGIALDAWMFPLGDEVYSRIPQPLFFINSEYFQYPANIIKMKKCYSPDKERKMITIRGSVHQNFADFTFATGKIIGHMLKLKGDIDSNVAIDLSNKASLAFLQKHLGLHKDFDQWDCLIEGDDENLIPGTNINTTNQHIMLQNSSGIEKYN
Rin1-Abl PPI inh: human Rin1-Abl interaction inhibition | P00519+Q13671 | TR-FRET Rin1/Abl binding, biochemical | inhibition, % at 7.35 µM | actives 0.4% (n = 360,000) | AID 588664; in the data active means inhibition above about 5%, passing the limit was not always enough
PAFAH1B2 FP inh: blocks human PAF acetylhydrolase 1b catalytic subunit 2. P68402. recombinant PAFAH1B2, FP-rhodamine activity probe, fluorescence polarization. inhibition, % at 3.39 µM. actives 1.2% (n = 340,000);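 active means inhibition above the mean of all tested compounds plus 3 SD, cut at about 24% in these data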
Target sequence (P68402 whole entry, looked up): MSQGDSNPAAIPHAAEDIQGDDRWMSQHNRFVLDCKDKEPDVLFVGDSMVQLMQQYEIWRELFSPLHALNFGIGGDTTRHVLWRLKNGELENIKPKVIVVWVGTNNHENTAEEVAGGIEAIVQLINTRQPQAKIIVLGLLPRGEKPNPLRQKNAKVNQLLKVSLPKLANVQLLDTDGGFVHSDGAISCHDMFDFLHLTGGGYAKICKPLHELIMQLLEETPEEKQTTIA
PAFAH2 FP inh: PAFAH2 (human) inhibition; recombinant PAFAH2, FP-rhodamine activity probe, fluorescence polarization; inhibition, % at 3.39 µM; actives 0.99% (n = 340,000); Q99487;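 active means inhibition above the mean over all tested compounds plus 3 SD, cut at about 30% in these data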;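 further: inhibitors block probe labeling of enzyme so polarization drops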
Each line names hits and unclear results; the compound was inactive in the other large screens.

CCN(Cc1ccccc1)C(=O)COC(=O)c1cc(S(=O)(=O)Nc2ccccc2OC)ccc1O	PAFAH1B2 FP inh 32.2
CC1(O)CC(C)(C)C(C#N)C(=O)N1 (stereo unspecified)	none (no result: pPAFAH FP inh)
CCCn1nnc(NC(=O)Cc2ccc(Cl)cc2)n1	PAFAH1B2 FP inh 27
CCOC(=O)c1c(NC(=O)/C=C/C(=O)O)sc(C)c1-c1ccc(F)cc1	pPAFAH FP inh 26
Cc1ccc(C(=O)COC(=O)c2cccc(O)c2)s1	none (no result: pPAFAH FP inh)
CC(Sc1ccc(Br)cc1)C(N)=O (stereo unspecified)	PAFAH1B2 FP inh 37
O=C(CCCc1ccccc1)Nc1cccc(C(=O)O)c1	PAFAH1B2 FP inh 25.1
CC(C)(C)N(Cc1ccccc1)C(=O)COC(=O)CN1C(=O)NC2(CCCC2)C1=O	none
CNC(=S)N(CCCn1ccnc1)Cc1c(F)cccc1Cl	none
CC1(C)NC(=O)N(CCCCOc2ccc(Br)cc2Cl)C1=O	PAFAH1B2 FP inh 24
CN(C)c1cccc(C(=O)OCC(=O)NCC2CCCO2)c1 (stereo unspecified)	none
c1ccc(-c2cc3ccccc3nc2N2CCCC2)cc1	none
C[C@]12CCC[C@H](O1)c1c(cc3c(c1O)C(=O)c1c(O)cc(O)cc1C3=O)O2	pPAFAH FP inh 27.0, PAFAH2 FP inh 30.2
Cc1noc(C)c1C(=O)NC(Cc1c[nH]c2ccccc12)C(=O)O (stereo unspecified)	none
Cc1ccc(CS(=O)(=O)CCC(=O)NCc2ccccc2Cl)cc1	pPAFAH FP inh 29.4
CCOc1ccc(NC(=O)CN(C)C(=O)CN2C(=O)NC3(CCCC3)C2=O)cc1OCC	pPAFAH FP inh 26
O=C1N(c2ccccc2)C(c2ccccc2)C12CCCCC2 (stereo unspecified)	PAFAH1B2 FP inh 32.3
CCOc1ccccc1OCCCC(=O)N1CCN(S(=O)(=O)c2ccc(C)cc2)CC1	PAFAH1B2 FP inh 29.4
COc1cccc(NC(=O)CN(C)C(=O)CCNC(=O)c2ccccc2OC)c1	none (no result: pPAFAH FP inh)
COc1ccccc1NS(=O)(=O)c1ccc(O)c(C(=O)OCC(=O)Nc2ccccc2F)c1	PAFAH2 FP inh 34.4
S=c1[nH]nc(-c2n[nH]c3c2CCC3)n1/N=C/C=C/c1ccco1	none (no result: PAFAH1B3 FP inh, PAFAH1B2 FP inh, PAFAH2 FP inh)
CCN(CC)C(=O)C1=C(C)N(CCC2=CCCCC2)C(=O)C(CC(=O)NCCCCc2ccccc2)C1 (stereo unspecified)	none (no result: PAFAH1B3 FP inh, pPAFAH FP inh, PAFAH1B2 FP inh, PAFAH2 FP inh)
Cc1ccc(-c2cc3ccccc3nc2N2CCOCC2)cc1	pPAFAH FP inh 26 (no result: PAFAH1B3 FP inh, PAFAH1B2 FP inh, PAFAH2 FP inh)
CN1C(=O)C2(CCCCC2)C1c1ccccc1 (stereo unspecified)	none
COCCOC1CCN(C(=O)C2CCC(=O)N(CCc3ccccc3)C2)CC1 (stereo unspecified)	none
COc1ccc(CNC(=O)[C@H](Cc2ccccc2)NC(=O)CC[C@H]2O[C@@H](n3ccc(=O)[nH]c3=O)[C@H](O)[C@@H]2O)cc1	none (no result: PAFAH1B3 FP inh, pPAFAH FP inh, PAFAH1B2 FP inh, PAFAH2 FP inh)
O=C(O)Cc1nc2nc3c(c(=O)n2[nH]1)CCCC3	none
Cc1ccc(C(=O)NCC(=O)NC2CCC(C)CC2)s1 (stereo unspecified)	none
CC(=O)Nc1ccc(N2C(=O)CSC2c2ccc([N+](=O)[O-])cc2)cc1 (stereo unspecified)	none
CNC(=O)C[C@H]1C(=O)N(CCc2ccccc2)C[C@@H]1CSC	none (no result: PAFAH1B3 FP inh, pPAFAH FP inh, PAFAH1B2 FP inh, PAFAH2 FP inh)
CC(C)c1ccc(S(=O)(=O)N2CCN(C(=O)Cc3ccsc3)CC2)cc1	none
CCOc1ccc(C(=O)N2CCCN(C(=O)c3ccc(OCC)cc3)CC2)cc1	none
COc1ccc(S(=O)(=O)N2CCCC2=O)cc1N(C)S(C)(=O)=O	none (no result: pPAFAH FP inh)
COc1ccc(CN(C)C(=O)CCC(=O)N2CCN(S(=O)(=O)c3ccc(Cl)cc3)CC2)c(OC)c1	PAFAH1B2 FP inh 26.6 (no result: pPAFAH FP inh)
Oc1ccc(NCc2cccs2)cc1	pPAFAH FP inh 28.0
O=C(c1ccco1)N1N=C2CCCCCC2C1(O)C(F)(F)F (stereo unspecified)	none
Clc1ccccc1/C=C/c1ccnc2ccccc12	pPAFAH FP inh 30.6
O=C(Nc1cccnc1)c1ccc(S(=O)(=O)c2ccc(Cl)cc2)cc1	PAFAH1B2 FP inh 27.4
Oc1ccc(C23CC4CC(CC(C4)C2)C3)cc1O	PAFAH1B2 FP inh 61
O=C(COC(=O)C12CC3CC(CC(Br)(C3)C1)C2)Nc1cccnc1Cl	PAFAH1B2 FP inh 32
Nc1ccccc1SCC(=O)Nc1ccc2c(c1)OCCO2	none
N#Cc1c(N)sc(=S)c2c1CCN(Cc1ccccc1)C2	pPAFAH FP inh 40 (no result: PAFAH1B3 FP inh, E coli Lon inh, Rin1-Abl PPI inh, PAFAH1B2 FP inh, PAFAH2 FP inh)
CCc1ccc[n+](-c2[nH]c(=O)sc2/C=N/N=C(\[O-])CCn2c3ccccc3c3ccccc32)c1	none
COc1cc(/C=C/C(=O)OCC(=O)NCCc2ccccc2)cc(OC)c1OC	none
Cc1nnc(NC(=O)CCSc2ccccc2)s1	PAFAH1B2 FP inh 26.6
Cc1nc(Cl)c(C(=O)NCCc2ccccc2)c(C)c1[N+](=O)[O-]	none
COCCCNC(=O)C(=O)NC1CCCCC1C (stereo unspecified)	pPAFAH FP inh 25.9
COC(=O)c1sccc1NC(=O)CSc1ccc(Cl)cc1	PAFAH1B2 FP inh 29
CCOC(=O)c1ccc(NS(=O)(=O)c2cc3c4c(c2)CCN4C(=O)CC3)cc1	none
CN(C)C(=O)c1cc(C(=O)c2ccc(F)cc2C(F)(F)F)c[nH]1	pPAFAH FP inh 30
CC(C)(C)c1ccc(C(=O)CC(Sc2ccc(Cl)cc2)C(=O)O)cc1 (stereo unspecified)	PAFAH1B2 FP inh 83.4, PAFAH2 FP inh 39.5
COc1cccc(CNC(=O)COC(=O)C23CC4CC(CC(Cl)(C4)C2)C3)c1	PAFAH1B2 FP inh 28.3
CC(C)C(NS(=O)(=O)c1cccc(C(F)(F)F)c1)C(=O)N1CCc2ccccc2C1 (stereo unspecified)	PAFAH1B2 FP inh 25.8
CC(C)(C)SCCNS(=O)(=O)c1ccc(Cl)cc1	pPAFAH FP inh 31.1 (no result: PAFAH1B3 FP inh, PAFAH1B2 FP inh, PAFAH2 FP inh)
CC(C)(C)c1ccc(S(=O)(=O)N(CCCN2CCOCC2)Cc2cccs2)cc1	pPAFAH FP inh 32.5, PAFAH2 FP inh 29.9
O=S(=O)(c1ccccc1)[C@@]1(c2ccccc2)C[C@@H]2ON=C(c3cccc(-c4ccccc4)c3)[C@@H]2C1	none
CCn1c(SCC(=O)Nc2cc(C)on2)nc2c(c1=O)SCC2	none
Cc1cccc(NS(=O)(=O)c2ccc(C)c(C(=O)N(C)C3CCN(C)CC3)c2)c1	none (no result: pPAFAH FP inh)
Cn1c(=O)ccc2ccccc21	none (no result: PAFAH1B3 FP inh, pPAFAH FP inh, PAFAH1B2 FP inh, PAFAH2 FP inh)

Compound activity from PubChem BioAssay.
